Screening results: PubChem BioAssay, National Center for Advancing Translational Sciences (NCATS)
Sampled rows, rich in hits. Any-hit rate of the full collection: about 9.2%.
FLuc modulator: counter-screen for miR-21 project: firefly luciferase inhibitors or activators; P08659; purified FLuc, Km substrates, luminescence inhibition; Potency, µM (titrated, usually from 57.5 µM), inactives show at the top dose activity change, negative = inhibition, usual class: inhibitors; 360,000 compounds, 6.9% hits; AID 588342;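 note: plate controls were vehicle for no effect and reference inhibitor for full effect; nearly all actives have a fitted effect of over 55% in size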
Target sequence (P08659 whole entry, looked up): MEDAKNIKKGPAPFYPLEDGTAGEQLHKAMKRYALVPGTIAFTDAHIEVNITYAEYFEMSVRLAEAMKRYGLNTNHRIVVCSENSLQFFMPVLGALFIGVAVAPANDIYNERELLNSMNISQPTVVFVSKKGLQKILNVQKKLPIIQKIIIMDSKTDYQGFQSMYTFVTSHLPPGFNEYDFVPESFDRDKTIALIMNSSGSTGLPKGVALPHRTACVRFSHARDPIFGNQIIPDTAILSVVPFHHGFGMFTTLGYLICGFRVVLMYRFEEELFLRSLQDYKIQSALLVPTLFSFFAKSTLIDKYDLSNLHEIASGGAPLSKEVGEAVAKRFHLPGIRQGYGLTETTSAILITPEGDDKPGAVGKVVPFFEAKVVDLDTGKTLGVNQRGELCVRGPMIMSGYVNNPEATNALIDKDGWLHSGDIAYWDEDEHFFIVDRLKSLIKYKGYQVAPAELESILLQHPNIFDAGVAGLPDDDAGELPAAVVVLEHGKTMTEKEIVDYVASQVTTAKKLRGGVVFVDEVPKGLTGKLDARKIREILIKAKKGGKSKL
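Purified P. pyralis luciferase, 10 nM final, with Km-level 10 uM D-luciferin and 10 uM ATP in 50 mM Tris acetate pH 7.5, 10 mM Mg acetate, 0.01% Tween-20, 0.05% BSA; 6-point qHTS titration about 60 µM downward; luminescence read.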
ELG1 repair inh: ELG1-dependent DNA repair inhibition; HEK293T ELG1-luciferase reporter, luminescence, 16 h; DNA damage induced by 5-fluorouridine; Potency, µM (highest dose often 46.1 µM), for the others: at the top dose activity change, negative = inhibition, usual class: inhibitors; 330,000 compounds, 2.3% hits; AID 504467; note: % is set by controls: 0 for no effect and ±100 for the full control effect; nearly all actives have a fitted effect of over 55% in size
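Quantitative HTS, concentration-response format. 2,000 cells/well co-treated with 5-fluorouridine and compound, 16 hr in 5% CO2 at 37 °C; ONE-Glo luminescence read after 30 min.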
NPC1 prom act: activators of NPC1 promoter. Huh7 NPC1 promoter luciferase reporter, 24 h. Potency, µM (top dose mostly 9.22 µM), inactives show at the highest dose activation, usual class: activators. 320,000 compounds, 2.4% hits; note: % of control where 0% means no effect; nearly all actives have a fitted effect of over 60% in size
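Compounds in DMSO were transferred onto Huh7 NPC1-luciferase reporter cells pre-incubated 2 h; after 24 h at 37 °C, Amplite reagent was dispensed and luminescence recorded 10 min later.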
Rab9 prom act: activates the Rab9 promoter. Huh7 Rab9 promoter-luciferase reporter, luminescence, 24 h. Potency, µM (highest dose often 9.22 µM), without a hit: at the top dose activation, negative = inhibition, actives largely listed as activators. 320,000 compounds, 2.8% hits. AID 485297; note: % of control where 0% means no effect; nearly all actives have a fitted effect of over 60% in size
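Rab9 promoter-driven luciferase in stably transfected Huh7 cells; 1500 cells/well rested 2 h, exposed to compound in DMSO for 24 h at 37 °C, 5% CO2. Luminescence read 10 min after adding luciferase reagent at ambient temperature.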
SMN2 splice up: increases expression of the SMN2 splice variant; Potency, µM (top dose mostly 46.1 µM), inactives show at the highest dose activity change, positive = activation, most hits filed as activators; 210,000 compounds, 2.8% hits; HEK293 SMN2-luciferase splicing reporter, luminescence, 30-36 h; note: % of control where 0% means no effect; nearly all actives have a fitted effect of over 55% in size
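HEK293 cells carry an SMN2 […]–luciferase reporter in which exon 7 inclusion puts luciferase in frame. Cells were plated 10-12 h before compound addition, then incubated 30-36 h at 37C. ONE-Glo luminescence was read; sodium butyrate at 4.5 mM final served as control.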
ELG1 genotox: inducers of genotoxicity in HEK293T ELG1-luciferase cells. HEK293T ELG1-luciferase reporter, luminescence, 16 h. Potency, µM (titrated, usually from 46 µM), without a hit: at the highest dose activity change, positive = activation, hits mostly activators. 330,000 compounds, 1.3% hits. AID 504466; note: % of control where 0% means no effect; nearly all actives have a fitted effect of over 60% in size
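HEK293T cells expressing luciferase-tagged ELG1 were exposed to compound or DMSO vehicle for 16 hr at 37 °C and 5% CO2. Luciferase activity was then measured with ONE-Glo after 30 min at room temperature.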
* hit, by the source's call; u = inconclusive; x = not tested or not shown; ! = not confirmed by another sample; [ ] = remark or other dose. Calls come from the whole dose curve; as a rule, active = well fitted curve in the direction sought with a large enough effect; inconclusive = small, poorly fitted or top-dose-only effect, or another doubt; inactive = no such curve, though single readings can be large; an effect the other way counts as inactive or inconclusive. Potency is the fitted concentration of half-maximal effect.

SMILES	FLuc modulator	ELG1 repair inh	NPC1 prom act	Rab9 prom act	SMN2 splice up	ELG1 genotox
COc1ccc(-c2[nH]c3ccccc3c2SCCNC(=O)c2ccccc2)cc1	-8%	16µM*	-5%	-10%	-49%	-20%
COc1ccc(NS(=O)(=O)c2cccc(C(=O)N/N=C(\C)c3cccnc3)c2)cc1	7%	3%	-1%	-2%	x	1%
COc1cccc2cc(-c3nnc(-c4ccc(Cl)cc4)o3)c(=O)oc12	1.7µM*	x	x	x	0%	x
Cc1c(CC(=O)O)c(=O)oc2cc3c(cc12)CCC(C)(C)O3	3%	-5%	-6%	-2%	x	-1%
COc1cc(OC)cc(-c2nnc(SCC(=O)c3ccc([N+](=O)[O-])cc3)o2)c1	4%	x	x	x	-4%	x
COc1ccc(/C=C/C(=O)N(C)Cc2cccs2)cc1S(=O)(=O)N1CCOCC1	-3%	-18%	1%	20%	3%	0%
Cc1ccc(-c2cc(C(=O)N3CCN(c4ccccc4O)CC3)c3ccccc3n2)o1	0.76µM*	4%	u	2.2µM*	x	0%
c1ccc(CSc2nnc(-c3ccco3)o2)cc1	17µM*	u	u	u	x	u
Cn1ccc2cc(-c3csc(N4CCC(C(N)=O)CC4)n3)ccc21	12µM*	12%	2.8µM*	1.3µM*	x	3%
COc1ccccc1C1=CC(=O)C[C@H](c2ccc(Cl)cc2)C1	2%	u	-1%	-4%	x	0%
Cc1ccc(O)c(C(=O)c2cnn(-c3ccccc3)c2)c1	u	u	-1%	3%	x	u
Cn1c(SCC(=O)Nc2ccc3nc(SCC(=O)NC4CC4)sc3c2)nnc1-c1ccccc1	-2%	u	-3%	-4%	-21%	3%
COC(=O)[C@]1(Cc2ccccc2)N[C@H](CN(C)C(=O)Nc2ccc(C)cc2)[C@@H]2C(=O)N(C)C(=O)[C@@H]21	x	7%	x	x	x	0%
COC(=O)C1=C(C(=O)OC)[C@@H]2N(Cc3ccccc3)c3ccccc3[C@@]23C[C@@H](C(=O)OC)N(S(=O)(=O)c2ccc(C#N)cc2)C3=N1	x	x	x	x	1%[9.22 µM]	x
Cc1ccnc(N2CCC(C(=O)Nc3ccc(Oc4ccccc4)cc3)CC2)n1	3%	-1%	-3%	-1%	-3%	0%
O=C1/C(=C/c2ccccc2)SC(=S)N1N1C(=O)C2CC2C1=O (stereo not given)	-17%	-2%	-3%	-8%	12%	-2%
Nc1ccc(OCc2ccccc2)cc1	u	u	28%	u	13µM*	19%
COc1ccc(OC)c(/C=N/NC(=O)C(O)c2ccccc2)c1 (stereo not given)	-2%	-3%	-1%	6%	x	1%
CN(C)c1ccc(NC2=C(Cl)C(=O)c3ccccc3C2=O)cc1	7.6µM*	u	1%	-41%	-83%	u
CCc1nc(CNC(=O)C2CCC(=O)N(CCc3cccc(F)c3)C2)no1 (stereo not given)	4%	24%	-1%	6%	x	2%
CN(Cc1cnn(Cc2ccccc2)c1)C(=O)c1cccc(S(=O)(=O)N2CCOCC2)c1	4%	-21%	-20%	-15%	x	-1%
O=C(COC(=O)c1ccc(Br)cc1)NC(=O)NCc1ccccc1	7%	3%	-2%	-2%	x	3%
COC(=O)c1ccc(COn2nnc3ccccc32)cc1	6.7µM*	u	1.1µM*	1µM*	13µM*	u
O=C(Nc1ccc(F)cc1)C1CCCCC1	-4%	u	3%	18%	-12%	2%
Cc1ccc(NC(=O)Nc2ccc3c(c2)CCC3)cc1	u	u	2µM*	2µM*	x	u
SMILES	FLuc modulator	ELG1 repair inh	NPC1 prom act	Rab9 prom act	SMN2 splice up	ELG1 genotox
COc1ccccc1NC(=O)Nc1nc(C(C)(C)C)cs1	8.5µM*	-6%	-3%	15%	6%	-4%
O=C(NC1CCCCCCC1)c1ccccc1O	15µM*	u	4µM*	3.5µM*	5%	16%
O=C1N[C@H](Cc2ccccc2)COC(=O)[C@@H](Cc2ccc(F)cc2)CC/C=C/C[C@H]1CC(=O)N(CCO)Cc1ccccc1	x	21µM*	x	x	x	-11%
COc1ccc(C(=O)NCC(=O)N2CCN(c3ncccn3)CC2)cc1OC	x	-6%	-3%	0%	x	0%
COC(=O)c1ccccc1NC(=O)/C=C/c1ccco1	15µM*	u	10%	28%	15%	-5%
Clc1ccc2c(N/N=C/c3ccc(Br)cc3)ccnc2c1	-3%	16µM*	2%	2%	-85%	u
COc1cccc(/C=N/Nc2ccnc(=O)[nH]2)c1O	17µM*	-11%	-22%	-20%	x	11%
Cc1cccc(NC(=O)c2cnccn2)c1	-18%	15%	20%	17%	x	u
Fc1ccc(N2CCN(c3nc4ccccc4c4nc(-c5ccccc5)nn34)CC2)cc1	1%	x	x	x	-4%	x
Cc1cc(Cl)c(S(N)(=O)=O)cc1OCC(=O)NC1CCCCC1	2%	-14%	-8%	5%	x	-6%
CCOC(=O)c1cccc(N/C=C/C(=O)c2ccc(OC)c(OC)c2)c1	11µM*	u	0.63µM*	1.6µM*	64%	u
Cc1ccc(C(=O)Cn2nnc3ccccc32)cc1	5.4µM*	u	1.4µM*	1.6µM*	u	u
CC(C)[C@H](NC(=O)[C@@H]1CSC2c3ccccc3C(=O)N21)C(=O)NC1CCCCC1 (stereo not given in full)	3%	2%	10%	18%	x	-6%
Cc1nc2ccccc2c2oc(C(=O)Nc3ccc4c(c3)OCCO4)cc12	15µM*	21µM*	12%	-1%	-13%	-3%
COc1ccc2nc(C)cc(Nc3ccc(N4CCN(C)CC4)cc3)c2c1	-1%	-6%	-19%	-25%	x	15%
CCCCC(=O)Nc1ccc(C(=O)NNC(=O)c2ccc(C)c(Br)c2)cc1	2%	16%	0%	-2%	x	u
CN(C)c1ccc(/C=N\NC(=O)CC#N)cc1	-16%	22%	1%	3%	11%	9%
O=c1[nH]c2cc(Cl)c(Cl)cc2[nH]c1=O	x	x	24%[46.1 µM]	16%[46.1 µM]	11µM*!	x
COCCn1c(C)cc(C(=O)COC(=O)CCc2ccc(S(=O)(=O)N3CCOCC3)cc2)c1C	15µM*	5%	3%	7%	-1%	-1%
CS(=O)(=O)Nc1ccc(C2=NN(C(=O)CCCC(=O)O)C(c3cccs3)C2)cc1 (stereo not given)	-3%	0%	0%	-2%	x	-2%
CSCCC(C(=O)N(C)CC(=O)Nc1cccc(F)c1)N1C(=O)c2ccccc2C1=O (stereo not given)	-2%	2%	-1%	-5%	x	-2%
Cn1nnc(NC(=O)c2cccc(F)c2)n1	1%	-3%	-3%	-1%	-9%	5%
Cc1cc(NCCCn2ccnc2)n2nc(-c3ccc(F)cc3)cc2n1	9.5µM*	u	18%	8%	26%	5%
CCOc1ccc(S(=O)(=O)N2CCC(n3c(C)nc4cccnc43)CC2)cc1	-9%	x	x	x	x	x
